# Measurements from PubChem BioAssay (EPA / NIEHS).
# “And” between values parts separate entries of the source, which are not always exact repeats. Equal values may be shown once. Some structures have more than one record in an assay (separate samples or runs), and their calls can disagree. The source made the active and inactive calls. The calls were made as follows: active = hit-call score of the fitted dose curve at least 0.9, where 1 is the maximum; inactive = score below 0.9.
# Read-out: E-selectin (Homo sapiens) (UniProt P16581)
# Experiment: BSK_LPS_Eselectin: BioMAP Diversity Plus: LPS Assay for Eselectin Biomarker Activity (AID 2283077)
# Details: primary human HUVEC with PBMC; actives raise or lower the signal
# Description: BSK_LPS is a cell-based, multiplexed-readout assay that uses umbilical vein endothelium and peripheral blood mononuclear cells, a human vascular primary cell co-culture, with measurements taken at 24 hours after chemical dosing in a 96-well plate.BSK_LPS_Eselectin is an assay component measured in the BSK_LPS assay. It measures E-selectin antibody related to regulation of gene expression using ELISA technology.Data from the assay component BSK_LPS_Eselectin was analyzed into 1 assay endpoint. This assay endpoint, BSK_LPS_Eselectin, was analyzed with bidirectional fitting relative to DMSO as the negative control and baseline of activity. Using a type of binding reporter, gain or loss-of-signal activity can be used to understand changes in the signaling as they relate to the gene SELE. Furthermore, this assay endpoint can be referred to as a primary readout, because this assay has produced multiple assay endpoints where this one serves a signaling function. To generalize the intended target to other relatable targets, this assay endpoint is annotated to the cell adhesion molecules intended target family, where the subfamily is selectins.
# The levels of cell surface (or secreted, indicated by the prefix "s") biomarker endpoints were measured by ELISA. Overt cytotoxicity to cells in confluent adherent cultures (all systems other than the BT system) was assessed by measuring total protein levels using sulforhodamine B (SRB) staining in parallel cultures at the time of biomarker measurements, indicated as SRB endpoints. For proliferation assays for adherent cell types, individual cell types are cultured at sub-confluence and relative cell numbers quantified by SRB staining at time points optimized for each system (48 h: 3C and CASM3C systems; 72 h: BT and HDF3CGF systems; 96 h: SAg system). SRB was performed by staining cells with 0.1% SRB after fixation with 10% TCA and reading wells at 560 nm.Viability and proliferation of PBMC (T cells) was quantified by Alamar Blue reduction for the SAg and BT systems. For PBMC viability (referred to as PBMC Cytotoxicity within the assay endpoint names), cells were plated (75,000/well in a 96-well plate) and then chemical samples added for 1 h before addition of activators, SEB and TSST-1 (20 ng/mL final concentration each). Cells were incubated for 90 h. Then, Alamar Blue (20 uL/well) (Invitrogen, Cat DAL1100) was added for 6 h, and the plates were read with a fluorescence microplate reader at 546/580 nm (excitation/emission). For PBMC proliferation, cells were plated and activated as above but incubated for only 16 h prior to addition of Alamar Blue. Plates were read after 6 h.
# Chain of E-selectin (Homo sapiens) (P16581 whole entry, looked up): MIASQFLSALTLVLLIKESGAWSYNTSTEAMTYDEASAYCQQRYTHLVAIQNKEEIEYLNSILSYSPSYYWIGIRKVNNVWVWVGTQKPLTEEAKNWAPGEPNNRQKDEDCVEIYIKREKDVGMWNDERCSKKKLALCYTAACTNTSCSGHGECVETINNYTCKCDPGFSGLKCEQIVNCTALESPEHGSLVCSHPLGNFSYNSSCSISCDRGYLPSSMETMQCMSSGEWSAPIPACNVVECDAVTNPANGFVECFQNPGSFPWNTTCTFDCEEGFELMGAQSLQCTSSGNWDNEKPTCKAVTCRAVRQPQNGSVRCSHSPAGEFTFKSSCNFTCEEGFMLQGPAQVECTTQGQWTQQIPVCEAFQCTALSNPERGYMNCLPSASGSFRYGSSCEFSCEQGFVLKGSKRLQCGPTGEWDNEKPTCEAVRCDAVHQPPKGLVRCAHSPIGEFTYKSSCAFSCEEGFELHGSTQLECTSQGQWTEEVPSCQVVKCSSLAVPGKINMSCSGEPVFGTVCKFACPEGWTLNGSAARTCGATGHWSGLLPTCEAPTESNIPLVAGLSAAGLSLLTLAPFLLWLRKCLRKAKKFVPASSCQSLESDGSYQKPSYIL
Structure (SMILES),outcome,AC50
Cc1ccc(S(=O)(=O)OCC(F)(F)C(F)(F)C(F)(F)C(F)(F)C(F)(F)C(F)F)cc1,inactive,–
C=C(C)C(=O)OCCC(F)(F)C(F)(F)C(F)(F)C(F)(F)C(F)(C(F)(F)F)C(F)(F)F,inactive,–
O=C(O)C(F)(OC(F)(F)C(F)(OC(F)(F)C(F)(F)C(F)(F)F)C(F)(F)F)C(F)(F)F (stereo not given),inactive,–
OCC(F)(F)C(F)(F)C(F)(F)C(F)(F)C(F)(F)C(F)F,inactive,–
FC(F)(Br)C(F)(F)C(F)(F)C(F)(F)C(F)(F)C(F)(F)Br,inactive,–
CC(C)(C)C(=O)CC(=O)C(F)(F)C(F)(F)C(F)(F)F,inactive,–
FC(F)(F)C(F)(F)CNCC(F)(F)C(F)(F)F,inactive,–
C=C(C)C(=O)OCC(F)(F)C(F)(F)C(F)(F)C(F)(F)C(F)(F)C(F)(F)C(F)(F)F,inactive,0.0306 µM (active)
C=CC(F)(F)C(F)(F)C(F)(F)C(F)(F)C(F)(F)C(F)(F)C(F)(F)C(F)(F)C=C,inactive,–
O=C(O)C(F)(F)C(F)(F)C(F)(F)C(F)(F)C(F)(F)C(F)(F)C(F)(F)C(F)(F)Cl,inactive,30 µM (active)
O=C(O)C(F)(F)C(F)(F)C(F)(F)C(F)(F)C(F)(F)C(F)(F)C(F)(F)C(F)(F)C(F)(F)C(F)F,inactive,58.3 µM (active)
CCCCCCCCCCCCCCCC[N+](C)(C)Cc1ccccc1,–,4.01 µM (active)
O=C(O)C(F)(F)C(F)(F)C(F)F,inactive,–
FC(F)(F)C(F)(F)C(F)(F)C(F)(F)C(F)(F)C(F)(F)CCS,inactive,–
O=C(O)C(F)(F)C(F)(F)C(F)(F)C(F)(F)C(F)(F)C(F)(F)C(F)(F)C(F)(F)C(F)(F)C(F)(F)C(F)(F)C(F)(F)F,inactive,–
O=C(O)C(F)(F)C(F)(F)C(F)(F)C(F)(F)C(F)(F)C(F)(F)C(F)(F)C(F)(F)C(F)(F)C(F)(F)C(F)(F)C(F)(F)C(F)(F)F,inactive,–
CC(=O)Nc1ccc(N=Nc2cc(C)ccc2O)cc1,inactive,–
C=CC(=O)OCC(F)(F)C(F)(F)C(F)(F)C(F)(F)C(F)(F)C(F)(F)C(F)(F)F,inactive,–
C=CC(=O)OCC(F)(F)C(F)(F)C(F)(F)C(F)(F)COC(=O)C=C,–,17.3 µM (active) and 17.6 µM (active)

Structure (SMILES),outcome,AC50
FC(F)(F)C(F)(F)C(F)(F)C(F)(F)C(F)(F)CCI,inactive,–
O=C(O)C=C(C(F)(F)F)C(F)(F)F,inactive,–
FC(F)(F)C(F)(F)C(F)(F)C(F)(F)C(F)(F)C(F)(F)C(F)(F)C(F)(F)CCS,inactive,–
FC(F)(F)C(F)(F)C(F)(F)N(C(F)(F)C(F)(F)C(F)(F)F)C(F)(F)C(F)(F)C(F)(F)F,inactive,–
C#C[C@]1(O)CC[C@H]2[C@@H]3CCc4cc(OC)ccc4[C@H]3CC[C@@]21C,inactive,–
FC(F)(F)C(F)(F)C(F)(F)C(F)(F)C(F)(F)C(F)(F)C(F)(F)C(F)(F)F,inactive,–
C=CC/C=C/C/C=C/C/C=C/C,inactive,–
CC(CCl)OP(=O)(OC(C)CCl)OC(C)CCl (stereo not given),inactive,–
OCC(F)(F)C(F)(F)C(F)(F)C(F)(F)C(F)(F)C(F)(F)F,inactive,–
CS(C)(=O)=O,inactive,–
C=C(C)C(=O)OCC(F)(F)C(F)(F)C(F)(F)F,inactive,–
FC1CC(F)(F)C(F)(F)C1(F)F (stereo not given),inactive,–
C=CC(F)(F)C(F)(F)C(F)(F)C(F)(F)C(F)(F)C(F)(F)C(F)(F)C(F)(F)F,inactive,–
NC(=O)C(F)(F)C(F)(F)C(F)(F)C(F)(F)F,inactive,–
CCCCCCCCC(F)(F)C(F)(F)C(F)(F)C(F)(F)C(F)(F)C(F)(F)F,inactive,–
O=S(=O)(OCC(F)F)C(F)(F)F,inactive,–
N=C(N)C(F)(F)C(F)(F)C(F)(F)C(F)(F)C(F)(F)C(F)(F)C(F)(F)F,inactive,–
FC(F)(I)C(F)(F)C(F)(F)C(F)(F)I,inactive,–
